Laboratory results: ChEMBL document CHEMBL1961873, “Compounds: GSK PKIS; Assays: Nanosyn kinase panel” (2012)

The molecules below were run against Ribosomal protein S6 kinase alpha-3 (Homo sapiens) (UniProt P51812). Conditions: at 1 µM.
Chain of Ribosomal protein S6 kinase alpha-3 (Homo sapiens) (P51812 whole entry): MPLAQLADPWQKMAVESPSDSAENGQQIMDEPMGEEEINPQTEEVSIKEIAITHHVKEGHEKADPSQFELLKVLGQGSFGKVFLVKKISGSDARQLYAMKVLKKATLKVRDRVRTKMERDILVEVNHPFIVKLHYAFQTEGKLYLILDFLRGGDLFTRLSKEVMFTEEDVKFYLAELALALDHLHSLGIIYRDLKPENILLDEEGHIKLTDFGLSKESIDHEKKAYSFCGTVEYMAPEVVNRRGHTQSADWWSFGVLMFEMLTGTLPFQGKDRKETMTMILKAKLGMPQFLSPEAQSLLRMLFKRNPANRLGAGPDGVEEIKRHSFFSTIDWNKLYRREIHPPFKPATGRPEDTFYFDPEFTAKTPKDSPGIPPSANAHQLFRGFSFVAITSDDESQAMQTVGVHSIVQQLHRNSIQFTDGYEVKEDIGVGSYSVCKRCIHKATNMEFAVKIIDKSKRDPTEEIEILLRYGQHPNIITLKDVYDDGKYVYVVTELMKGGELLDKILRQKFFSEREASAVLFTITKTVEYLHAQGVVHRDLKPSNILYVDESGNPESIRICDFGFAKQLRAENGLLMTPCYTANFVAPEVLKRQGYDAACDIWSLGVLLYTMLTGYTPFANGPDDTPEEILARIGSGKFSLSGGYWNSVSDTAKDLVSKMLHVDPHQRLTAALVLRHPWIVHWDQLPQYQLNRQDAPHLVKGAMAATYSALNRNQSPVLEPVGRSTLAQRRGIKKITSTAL
For c1ccc(COc2ccc(Nc3ncnc4ccc(-c5ccco5)cc34)cc2)cc1, the inhibition was 2.71%. COC(=O)Nc1nc2ccc(S(=O)(=O)c3ccc(NC(=O)Nc4cc(C(F)(F)F)ccc4F)cc3)cc2[nH]1 showed an inhibition of 0.41%. With CN(C)CCOc1ccc(-c2nc(-c3ccncc3)c(-c3ccc4c(c3)CC/C4=N\O)[nH]2)cc1 the inhibition was 2%. Work on CS(=O)(=O)CCNCc1ccc(-c2ccc3ncnc(Nc4ccc(OCc5ccccc5)c(C(F)(F)F)c4)c3c2)o1 yielded an inhibition of 1.72%. Molecule COc1cc2ncn(-c3cc(OCc4ccccc4C(F)(F)F)c(C(=O)N(C)C)s3)c2cc1OC has an inhibition of 0.59%. Molecule CC(C)COC(=O)c1ccc2c(c1)/C(=C/Nc1ccc(S(N)(=O)=O)cc1)C(=O)N2 has an inhibition of 36%. With CCc1nn2ncccc2c1-c1ccnc(NC2CC2)n1 the inhibition was 0.91%. With CN1CCC(n2cnc(-c3ccc(F)cc3)c2-c2ccnc(Nc3ccccc3)n2)CC1 the inhibition was 3.9%. Molecule FC(F)(F)c1cccc(-c2nn3ncccc3c2-c2ccnc(Nc3ccc4c(c3)OCCO4)n2)c1 has an inhibition of -1.39%. With COc1ccc2[nH]c3c4[nH]c5ccc(OC)cc5c4c4c(c3c2c1)C(=O)NC4=O the inhibition was 80.1%. CNC(=O)c1cccc(C#Cc2cncnc2Nc2ccc(OCc3cccc(F)c3)c(Cl)c2)c1 was tested, and the inhibition was 0.62%. COc1cc(N2CCN(C(C)C)CC2)ccc1Nc1nc(Nc2ccc(F)cc2C(N)=O)c2cc[nH]c2n1 showed an inhibition of 57%. Fc1ccc(-c2cc(-c3c[nH]nc3-c3ccccn3)ccn2)cc1 was tested, and the inhibition was 3.36%. With COc1cc2c(cc1Nc1nc(Nc3ccsc3C(N)=O)c3cc[nH]c3n1)N(C(=O)CN(C)C)CCC2(C)C the inhibition was 50.7%. With Fc1ccc(-c2nn3ccccc3c2-c2ccncc2)cc1 the inhibition was 3.24%. Work on CCCN(CCS(C)(=O)=O)Cc1ccc(-c2ccc3ncnc(Nc4ccc(OCc5cccc(F)c5)c(Cl)c4)c3c2)o1 yielded an inhibition of 0.24%. With COc1cc(/C=N/Nc2ncnc3[nH]ncc23)ccc1O the inhibition was 11.7%. c1cc(-c2cnn3nc(N4CCOCC4)ccc23)nc(NC2CC2)n1 gave an inhibition of 6.33%. In the case of CN1CCC(n2cnc(-c3ccc(F)cc3)c2-c2ccnc(N)n2)CC1, the inhibition is reported as 2.82%. For Fc1ccc(-c2nn3ncccc3c2-c2ccnc(Nc3ccc4c(c3)OCCO4)n2)cc1, the inhibition was 1.36%. In the case of COc1ccc(-c2oc3ncnc(N)c3c2-c2ccc(NC(=O)Nc3cc(C(F)(F)F)ccc3F)cc2)cc1, the inhibition is reported as 34.4%. CCN(CC)S(=O)(=O)c1ccc(OC)c(Nc2ncc(-c3ccccc3)o2)c1 gave an inhibition of -0.03%. In the case of Cc1ccc(O)cc1Nc1ccnc2cc(-c3ccccn3)ccc12, the inhibition is reported as -0.99%. COc1ccc(-c2nn3ncccc3c2-c2ccnc(Nc3ccc4c(c3)OCCO4)n2)cc1 was tested, and the inhibition was 0.87%. COc1cccc(-n2ncc3c(N/N=C/c4ccc(F)cc4)ncnc32)c1 gave an inhibition of 2.74%. Molecule CC1=C(C(=O)Nc2cc(Cl)c3[nH]ncc3c2)C(c2ccc(C(F)(F)F)cc2)CC(=O)N1 (centres undefined) has an inhibition of 65.5%. COc1cccc(-c2c[nH]c3c(N/N=C/c4ccncc4)ncnc23)c1 gave an inhibition of 7.47%. CC(C)(CO)CNC(=O)c1ccc2c(c1)/C(=N/Nc1ccc(S(N)(=O)=O)cc1)C(=O)N2 showed an inhibition of 4.41%. NS(=O)(=O)c1ccc(N/N=C2\C(=O)Nc3ccc4ncccc4c32)cc1 gave an inhibition of 39.4%. With CCn1c(-c2nonc2N)nc2cnc(Oc3cccc(NC(=O)c4ccc(N(C)C)cc4)c3)cc21 the inhibition was 52.8%. Work on c1ccc(-c2nc3n(c2-c2ccc4c(c2)OCO4)CCC3)nc1 yielded an inhibition of 5.78%. With NC(=O)c1sc(-n2cnc3ccc(C(F)(F)F)cc32)cc1OCc1ccccc1Br the inhibition was 2.48%. COc1ccc(-c2cc3c(N)ncnc3o2)cc1 gave an inhibition of 2.31%. N#Cc1c(NC(=O)c2ccc(F)cc2)sc2c1CCCC2 was tested, and the inhibition was 2.51%.
